# “And” between values parts separate entries of the source, which are not always exact repeats. Identical values can stand only once. Records with an inconclusive call do not appear. Entries that show only a call come without a potency. More than one record can exist for a structure, and the calls need not agree. The source made the active and inactive calls. Unless noted, calls follow the shape of the dose curve; as a rule, active = well fitted curve in the direction sought with a large enough effect in the repeat runs; inconclusive = weak or mixed curves; inactive = no such curve, though single readings can be large; an effect the other way counts as inactive or inconclusive.
# Tests used:
# [1] = biological target: Thyrotropin-releasing hormone receptor (Homo sapiens) (UniProt P34981); test: qHTS assay to identify small molecule agonists of the thyrotropin-releasing hormone receptor (TRHR) signaling pathway (AID 1346891; calls by dose curve; also: potency is read from the fitted curve at half-maximal effect; as to activation: series mostly up to about 58 µM)
# Thyrotropin-releasing hormone receptor (Homo sapiens), sequence (P34981 whole entry, looked up): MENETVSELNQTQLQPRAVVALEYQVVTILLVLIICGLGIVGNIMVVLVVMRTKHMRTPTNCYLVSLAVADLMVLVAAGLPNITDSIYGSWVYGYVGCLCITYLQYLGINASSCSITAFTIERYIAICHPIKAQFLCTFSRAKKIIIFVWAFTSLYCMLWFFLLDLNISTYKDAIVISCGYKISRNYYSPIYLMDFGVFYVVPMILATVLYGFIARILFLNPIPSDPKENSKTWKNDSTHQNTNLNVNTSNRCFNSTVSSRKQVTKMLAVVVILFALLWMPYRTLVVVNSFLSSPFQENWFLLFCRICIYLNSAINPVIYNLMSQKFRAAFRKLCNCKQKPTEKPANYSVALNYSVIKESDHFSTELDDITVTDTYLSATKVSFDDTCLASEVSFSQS
# How it was run: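 TRHR-expressing HEK293 cells were plated 18 h at 37 °C/5% CO2, loaded with calcium dye 2 h at 37 °C, then given compound in DMSO; fluorescence was read kinetically for 3 min at 1 s intervals.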
# [2] = Caspase-3/7 induction in HepG2 cells by small molecules, qHTS assay (AID 1346978); also: nearly all actives have a fitted effect of over 15% in size; also: potency is read from the fitted curve at half-maximal effect
# How it was run: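 Wild-type HepG2 cells (2,000/well) were settled 5 h at 37 C, 5% CO2, then exposed to compounds in DMSO for 17 h. Caspase-3/7 activity was read by luminescence 30 min after adding Caspase-Glo 3/7 reagent at room temperature.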
# [3] = Caspase-3/7 induction in CHO-K1 cells by small molecules, qHTS cell viability counter screen (AID 1346979); also: nearly all actives have a fitted effect of over 35% in size; also: potency is read from the fitted curve at half-maximal effect
# How it was run: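 Wild-type CHO-K1 cells were seeded at 1,500 per well, rested 5hr at 37 C, then exposed to compounds in DMSO. After 16hr, CellTiter-Fluor reagent was added and fluorescence read 1hr later as the viability measure.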
# [4] = Caspase-3/7 induction in CHO-K1 cells by small molecules, qHTS assay (AID 1346980); also: nearly all actives have a fitted effect of over 15% in size
# How it was run: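 Wild-type cells were seeded at 1,500 per well and settled 5 hr at 37 C, 5% CO2, then exposed to DMSO-dissolved compounds for 17 hr. Caspase-Glo 3/7 reagent was added, and luminescence was read after 30min at room temperature.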
# [5] = Caspase-3/7 induction in HepG2 cells by small molecules, qHTS cell viability counter screen (AID 1346981); also: nearly all actives have a fitted effect of over 30% in size; also: potency is read from the fitted curve at half-maximal effect
# How it was run: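 Treatment of HepG2 cells with DMSO-delivered compounds ran 16 hr at 37 C following a 5-hr pre-incubation of 2,000 cells/well. CellTiter-Fluor fluorescence, read after 1 hr, served as the viability measure in a qHTS format.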
# [6] = biological target: Nuclear receptor subfamily 1 group I member 2 (Homo sapiens) (UniProt O75469); test: Human pregnane X receptor (PXR) small molecule agonists, qHTS assay (AID 1346982); also: nearly all actives have a fitted effect of over 35% in size; also: potency is read from the fitted curve at half-maximal effect
# Nuclear receptor subfamily 1 group I member 2 (Homo sapiens), sequence (O75469 whole entry, looked up): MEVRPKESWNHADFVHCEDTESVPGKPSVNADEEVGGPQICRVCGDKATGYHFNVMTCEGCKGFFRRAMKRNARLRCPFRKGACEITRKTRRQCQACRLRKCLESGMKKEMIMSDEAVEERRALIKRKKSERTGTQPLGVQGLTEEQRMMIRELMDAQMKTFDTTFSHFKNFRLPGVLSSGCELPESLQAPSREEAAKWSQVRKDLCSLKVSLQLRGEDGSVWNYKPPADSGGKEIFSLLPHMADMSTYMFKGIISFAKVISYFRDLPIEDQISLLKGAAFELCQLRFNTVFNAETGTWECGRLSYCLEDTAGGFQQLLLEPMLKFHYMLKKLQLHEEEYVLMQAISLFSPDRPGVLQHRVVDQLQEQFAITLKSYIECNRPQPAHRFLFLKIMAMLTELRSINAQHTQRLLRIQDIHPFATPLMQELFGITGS
# How it was run: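 Stable HepG2 line reporting PXR-mediated CYP3A4 expression via luciferase. Treatment: 24 hr with compounds in DMSO at 37 C. Detection: ONE-Glo luminescence.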
# [7] = Human pregnane X receptor (PXR) small molecule agonists, qHTS cell viability counter screen (AID 1346977); also: nearly all actives have a fitted effect of over 50% in size; also: potency is read from the fitted curve at half-maximal effect
# How it was run: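 PXR-Luc HepG2 cells in medium with 5% charcoal-stripped FBS were pre-incubated 5hr, then exposed to compounds for 24hr at 37C. Viability was read in the same wells by CellTiter-Fluor fluorescence, reagent added after 23hr with a 1hr incubation.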
# [8] = biological target: Nuclear receptor subfamily 1 group I member 2 (Rattus norvegicus) (UniProt Q9R1A7); test: Rat pregnane X receptor (rPXR) activation by small molecules, qHTS assay (AID 1346983); details: rPXR luciferase reporter cells, One-Glo luminescence, 24 h; max activation: stronger effect = higher value; also: nearly all actives have a fitted effect of over 20% in size; also: potency is read from the fitted curve at half-maximal effect
# Nuclear receptor subfamily 1 group I member 2 (Rattus norvegicus), sequence (Q9R1A7 whole entry, looked up): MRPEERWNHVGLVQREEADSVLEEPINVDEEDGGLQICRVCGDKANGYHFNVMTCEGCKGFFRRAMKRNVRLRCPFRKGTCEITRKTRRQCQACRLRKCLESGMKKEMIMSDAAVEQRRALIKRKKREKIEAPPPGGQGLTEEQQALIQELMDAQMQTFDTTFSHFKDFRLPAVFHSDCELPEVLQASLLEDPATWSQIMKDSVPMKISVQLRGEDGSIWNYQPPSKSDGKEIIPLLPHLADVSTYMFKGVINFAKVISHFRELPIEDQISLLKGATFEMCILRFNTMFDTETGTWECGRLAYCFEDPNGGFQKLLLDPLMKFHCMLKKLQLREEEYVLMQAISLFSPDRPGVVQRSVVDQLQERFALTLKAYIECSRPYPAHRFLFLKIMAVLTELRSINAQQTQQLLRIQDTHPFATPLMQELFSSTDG
# How it was run: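 Cell-based rPXR luciferase reporter assay, 2,000 cells per well, rested 5hr at 37 C before compound addition in DMSO, then 24 hr at 37 C. One-Glo reagent was added and luminescence read after 30 min at room temperature.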
# [9] = biological target: Nuclear receptor subfamily 1 group I member 2 (Homo sapiens) (UniProt O75469); test: CYP3A4 induction through human pregnane X receptor (PXR) by small molecules, qHTS assay (AID 1346984); also: nearly all actives have a fitted effect of over 40% in size
# How it was run: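 After 24 h at 37C with compound, DPX-2 cells (HepG2, co-transfected PXR response element and CYP3A4 promoter-luciferase) got 3uM final P450-Glo Luciferin-IPA for 3 h; One-Glo luminescence followed.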
# [10] = biological target: Nuclear receptor subfamily 1 group I member 2 (Homo sapiens) (UniProt O75469); test: Human pregnane X receptor (PXR) activation by small molecules, qHTS assay (AID 1346985); also: nearly all actives have a fitted effect of over 40% in size; also: potency is read from the fitted curve at half-maximal effect
# How it was run: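 DPX-2 cells (HepG2 co-transfected with a PXR response element and a CYP3A4-promoter luciferase construct) were seeded at 2,000 per well, rested 5 hr at 37C, then exposed to DMSO-dissolved compounds for 24 hr. Activation was read as luciferase luminescence.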
Structure (SMILES),Potency [1],Potency [2],Potency [3],Potency [4],Potency [5],Potency [6],Potency [7],max activation [8],Potency [9],Potency [10],Potency [8]
CN(C)CCC=C1c2ccccc2CCc2ccccc21,inactive,68.6 µM (active) and inactive,61.1 µM (active),inactive,inactive,19.3 µM (active) and inactive,,,,,
COC(=O)C1=C(C)NC(C)=C(C(=O)OCCN(C)Cc2ccccc2)C1c1cccc([N+](=O)[O-])c1 (stereo not given),inactive,,30.5 µM (active) and 26.6 µM (active),inactive,48.3 µM (active) and 26.6 µM (active),,,,,,
O=Cc1ccccc1O,inactive,,inactive,inactive,inactive,inactive,inactive,,,,
O=C1c2cccc(O)c2C(=O)c2c(O)cccc21,inactive,,inactive,inactive,inactive,inactive,inactive,-1.61% (inactive),inactive,inactive,
OCCO,inactive,inactive,inactive,inactive,inactive,inactive,,,,,
c1ccc2cc(Nc3ccc(Nc4ccc5ccccc5c4)cc3)ccc2c1,inactive,inactive,inactive,inactive,inactive,inactive,,,,,
CC(CCC(=O)O)(c1ccc(O)cc1)c1ccc(O)cc1,inactive,inactive,inactive,inactive,inactive,inactive,,,,,
CCCCOCCOCCOCCO,inactive,,inactive,inactive,inactive,inactive,,,,,
COc1cc([C@@H]2c3cc4c(cc3[C@H](O)[C@H]3COC(=O)[C@H]23)OCO4)cc(OC)c1OC,inactive,inactive,8.6 nM (active) and 21.1 nM (active),inactive,,0.0485 µM (active),,,,14.1 µM (active),
CCC(C)OC(=O)c1ccc(O)cc1 (stereo not given),inactive,inactive,inactive,inactive,inactive,69 µM (active) and 54.5 µM (active),,,,,
O=C(OCc1ccccc1)c1ccccc1O,inactive,inactive,inactive,inactive,inactive,inactive,,,,,
CCC(C)c1ccccc1O (stereo not given),inactive,inactive,inactive,inactive,inactive,inactive,,,,,
CC(C(=O)O)c1cccc(C(=O)c2ccccc2)c1 (stereo not given),inactive,inactive,inactive,inactive,inactive,,,,,,
CN1C(C(=O)Nc2ccccn2)=C(O)c2ccccc2S1(=O)=O,inactive,,inactive,inactive,inactive,,inactive,-2.52% (inactive),inactive,inactive,
c1cc(-c2ccncc2)ccn1,inactive,,inactive,inactive,inactive,inactive,inactive,,,,
c1ccc2c(c1)c1cccc3ccc4cccc2c4c31,inactive,inactive,inactive,inactive,inactive,inactive,,,,,
c1cc(N(CC2CO2)CC2CO2)ccc1OCC1CO1 (stereo not given),inactive,,48.6 µM (active) and 27.3 µM (active),inactive,54.5 µM (active) and 27.3 µM (active),48.6 µM (active) and 24.3 µM (active),,,,,
C#C[C@]1(O)CC[C@H]2[C@@H]3CCC4=Cc5oncc5C[C@]4(C)[C@H]3CC[C@@]21C,inactive,inactive,43.3 µM (active) and 26.6 µM (active),inactive,inactive,30.6 µM (active) and 29.8 µM (active),,,inactive,inactive,7.94 µM (active)
CC(=O)Oc1ccccc1C(=O)Nc1ncc([N+](=O)[O-])s1,inactive,inactive,12.4 µM (active) and 18.8 µM (active),inactive,15.7 µM (active) and 21.1 µM (active),11.1 µM (active) and 2.11 µM (active),,-18.4% (inactive),inactive,inactive,
O=C1OC2(c3cc(Br)c(O)c(Br)c3Oc3c2cc(Br)c(O)c3Br)c2c(Cl)c(Cl)c(Cl)c(Cl)c21,15.5 µM (active) and 23.6 µM (active),,6.87 µM (active) and 14.8 µM (active),inactive,9.7 µM (active) and 16.6 µM (active),inactive,2.51 µM (active) and 11.7 µM (active),,,,
CCCC(=O)O,inactive,,inactive,inactive,inactive,inactive,inactive,-1.54% (inactive),inactive,inactive,
c1ccc2sc(SSN3CCOCC3)nc2c1,inactive,inactive,61 µM (active) and 61.1 µM (active),inactive,inactive,61 µM (active) and 68.6 µM (active),,,,,
Cc1c(OCC(F)(F)F)ccnc1CS(=O)c1nc2ccccc2[nH]1 (stereo not given),inactive,inactive,,inactive,inactive,,,,,,
CCCCC(CC)COCC1CO1 (stereo not given),inactive,inactive,inactive,inactive,inactive,inactive,,,,,
Cn1cnc([N+](=O)[O-])c1Sc1ncnc2nc[nH]c12,inactive,inactive,51.1 µM (active),inactive,48.2 µM (active),inactive,,,,,
CC(C)OC=O,inactive,inactive,inactive,inactive,inactive,inactive,,,,,
CC(=O)c1ccccn1,inactive,inactive,inactive,inactive,inactive,inactive,,,,,

Structure (SMILES),Potency [1],Potency [2],Potency [3],Potency [4],Potency [5],Potency [6],Potency [7],max activation [8],Potency [9],Potency [10],Potency [8]
COC(=O)Nc1nc2ccc(S(=O)c3ccccc3)cc2[nH]1 (stereo not given),inactive,,8.41 µM (active),inactive,inactive,68.5 µM (active) and 8.41 µM (active),inactive,,,,
O=CCCCC=O,inactive,inactive,inactive,inactive,inactive,inactive,,4.17% (inactive),inactive,inactive,
COc1c(Cl)c(Cl)c(Cl)c(Cl)c1Cl,inactive,,inactive,inactive,inactive,inactive,inactive,,,,
COc1ccccc1/C=C/C=O,,,,inactive,inactive,,inactive,,,,
Cc1ncc[nH]1,,inactive,inactive,inactive,inactive,,,1.32% (inactive),,,
S=C(NC1CCCCC1)NC1CCCCC1,,inactive,60 µM (active) and 43.3 µM (active),inactive,inactive,26.8 µM (active) and 19.3 µM (active),inactive,,,,
Nc1ncnc2nc[nH]c12,,inactive,inactive,inactive,inactive,27.3 µM (active) and inactive,inactive,0.861% (inactive),inactive,inactive,
NC=O,,inactive,inactive,inactive,inactive,inactive,inactive,,,,
Nc1ccc(S(=O)(=O)Nc2cnc3ccccc3n2)cc1,,inactive,inactive,inactive,inactive,inactive,inactive,6.27% (inactive),inactive,inactive,
CCC(C)CO (stereo not given),,,inactive,inactive,inactive,inactive,,,,,
COc1ccc(OC)c(C(O)CNC(=O)CN)c1 (stereo not given),,inactive,inactive,inactive,inactive,inactive,inactive,1.02% (inactive),inactive,inactive,
CN(C)CCN(Cc1cccs1)c1ccccn1,,,inactive,inactive,inactive,20 µM (active) and inactive,inactive,-1.17% (inactive),inactive,inactive,
O=C(Nc1ccc(Cl)cc1)Nc1ccc(Cl)c(Cl)c1,,inactive,19.2 µM (active) and 17.2 µM (active) and 18.8 µM (active),inactive,,7.66 µM (active),,-13.1% (inactive),inactive,inactive,
CC(C)OB(OC(C)C)OC(C)C,,,inactive,inactive,inactive,inactive,inactive,,,,
CC(C)OC(=O)C(C)(C)Oc1ccc(C(=O)c2ccc(Cl)cc2)cc1,,,54.5 µM (active),inactive,inactive,27.3 µM (active),inactive,,,,
CCCCOCCOCCO,,inactive,inactive,inactive,inactive,inactive,inactive,,,,
c1ccc(Nc2ccccc2)cc1,,inactive,inactive,inactive,inactive,61.1 µM (active) and inactive,inactive,,,,
Nc1ccc(Cl)cc1Cl,,inactive,inactive,inactive,inactive,inactive,inactive,,,,
Cc1[nH]c(=O)c(C#N)cc1-c1ccncc1,inactive,,inactive,inactive,inactive,1.37 µM (active),,1.02% (inactive),inactive,inactive,
CC(C)=CCC/C(C)=C\CO,,inactive,inactive,inactive,inactive,,,,,,
Cc1c(C(N)=O)cc([N+](=O)[O-])cc1[N+](=O)[O-],,inactive,inactive,inactive,inactive,inactive,,0.724% (inactive),inactive,inactive,
CCC(C)(O)CCCC(C)C (stereo not given),,,inactive,inactive,inactive,inactive,inactive,,,,
Clc1nc(Cl)c(Cl)c(Cl)c1Cl,,,inactive,inactive,inactive,inactive,inactive,,,,
O=C(c1ccc(OCCN2CCCCC2)cc1)c1c(-c2ccc(O)cc2)sc2cc(O)ccc12,,68.7 µM (active) and inactive,54.5 µM (active) and 61.1 µM (active) and 26.6 µM (active),inactive,61.2 µM (active) and 61.1 µM (active),,21.7 µM (active) and 24.3 µM (active) and 23.7 µM (active),,,,
CCCCCCCCCCCO,,inactive,inactive,inactive,inactive,inactive,,,,,
CC(=O)O[C@]1(C(C)=O)CC[C@H]2[C@@H]3C=C(Cl)C4=CC(=O)[C@@H]5C[C@@H]5[C@]4(C)[C@H]3CC[C@@]21C,,,,inactive,inactive,61.1 µM (active) and inactive,inactive,,inactive,inactive,
